An excerpt weighted towards active compounds, which were near 3.5% of everything screened.
TWEAK Fn14 block: TWEAK-Fn14 signaling inhibition. 360,000 compounds, 2% hits. TWEAK-stimulated Fn14 reporter cells, luciferase luminescence, 8 h. inhibition, % at 10 µM; in the data active = inhibition above about 50%
Platelet DG rel: platelet dense granule release activity; human platelet-rich plasma, SFLLRN dense granule ATP release, luminescence; inhibition, %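 (compounds screened at 7.5 µM in platelet-rich plasma)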; AID 1663; 300,000 compounds, 0.22% hits;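 active = mean replicate score, as percent of positive control, at or above 50; inconclusive = mean below 50 but at least one replicate at or above 50; inactive = mean and every replicate below 50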
PPC-1+TRAIL kill: kills PPC-1 cancer cells in the presence of TRAIL; PPC-1 cells + TRAIL, ATPLite viability luminescence; cell killing (% activity), % at 4 µM or 5 µM; 220,000 compounds, 0.41% hits; AID 1443;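 active = cell killing above 50% in the first pass at 4 µM, then a duplicate retest at 5 µM averaging 50% or more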
HSP90 refold inh: inhibitors of HSP90 luciferase refolding in rabbit reticulocyte lysate | luciferase refolding luminescence, 3 h | inhibition, % at 5.6 µM | 290,000 compounds, 0.91% hits;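 active = inhibition above the screen-wide mean plus 3 SD, computed separately per campaign, cut at about 16% in these data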;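 also: inhibitors lower the luminescence because luciferase stays unfolded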
TROY signal inh: inhibitors of TROY-dependent NF-kB signaling | 360,000 compounds, 0.98% hits | Q293 LMP1-TROYcd NF-kB luciferase reporter, 4 h | AID 1347056 | inhibition, % at 10 µM;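 active = compounds whose plate-normalised and pattern-corrected inhibition of the luciferase reporter signal at the single screening dose is 50% or more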
C8 TRAIL sens: sensitizes caspase-8 expressing cells to TRAIL. 360,000 compounds, 1% hits. NB7+C8 cells + TRAIL, ATPlite viability luminescence. inhibition (viability loss, TRAIL sensitization), % at 10 µM. AID 624354;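 active = compounds causing at least 50% loss of cell viability in the single-dose screen, relative to plate controls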
PPC1 cytotox: kills PPC-1 cells. 1,200 compounds, 50% hits. cytotoxicity, % at 5 µM. PPC-1 viability, ATPlite luminescence, overnight. shares compounds with PPC-1+TRAIL kill;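 active = reconfirmed compounds whose average cytotoxicity reaches 50% or more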
Of the large screens only hits and unclear results are named; the others gave an inactive call (follow-up assays come after a bar, where shown).

CC(C)(C)c1nc2scc(-c3ccc(Cl)cc3)c2c(=O)o1	none | PPC1 cytotox inactive
COc1cccc(C(=O)Cn2c(=N)n(C)c3ccccc32)c1	PPC-1+TRAIL kill 54, C8 TRAIL sens 59 | PPC1 cytotox inactive
Cc1ccc(C(=O)CSc2nnc(CNc3ccc(F)cc3)o2)cc1	none
O=C(Nc1ccc2nc(-c3cccnc3)[nH]c2c1)c1ccccc1F	none
CCOC(=O)C1=CCN(S(=O)(=O)c2ccccc2F)C1c1ccc(Cl)cc1 (stereo not drawn)	none (no result: Platelet DG rel, PPC-1+TRAIL kill, HSP90 refold inh)
O=C(NCCc1ccccc1F)C(=O)Nc1nccs1	none | PPC1 cytotox inactive
CC1(C(=O)OCC(=O)Nc2ccc3ccccc3c2)CC1(Cl)Cl (stereo not drawn)	none
c1ccc(CNc2nc(-c3ccccn3)nc3ccccc23)cc1	none (no result: PPC-1+TRAIL kill)
O=C(Nc1ccccc1C(=O)N1CCCC1)c1cccc(S(=O)(=O)N2CCCCC2)c1	none | PPC1 cytotox inactive
CC(=O)Nc1ccc(S(=O)(=O)NC2(C(F)(F)F)C(=O)Nc3c2c(=O)[nH]c(=O)n3Cc2ccco2)cc1 (stereo not drawn)	none
O=C(C1=C[C@@H](c2coc3ccccc3c2=O)C[C@@H](OCCCCO)O1)N1CCN(Cc2ccccc2)CC1	none
Cc1ccccc1-n1ncc2c1CC(C)(C)CC2NC(=O)c1cn[nH]c1C (stereo not drawn)	none (no result: PPC-1+TRAIL kill)
CC(=O)Nc1ccc(/C=C/c2nc3ccccc3o2)cc1	none (no result: PPC-1+TRAIL kill)
CC(=O)c1c(C)nn(-c2ccccc2)c1C	none
CC(=O)Nc1cnc(NC(=O)c2cccc(F)c2)cc1C	none
O=C(CSc1nncc(=O)[nH]1)Nc1cccc([N+](=O)[O-])c1	none (no result: PPC-1+TRAIL kill)
COc1ccc(S(=O)(=O)N2CCC(C(=O)N[C@@H](C)C(=O)NCc3ccco3)CC2)cc1	none (no result: Platelet DG rel, PPC-1+TRAIL kill, HSP90 refold inh)
Cc1cc(C)c2ccc(=O)n(CC(=O)N/N=C/c3ccccc3Cl)c2n1	none
Cc1cccc(NC(=O)C23CCC(C)(C(=O)O2)C3(C)C)c1 (stereo not drawn)	none
COCCOC(=O)CSc1ncccc1-c1nc2cc(C)c(C)cc2[nH]1	PPC-1+TRAIL kill 57, C8 TRAIL sens 65 | PPC1 cytotox 59
CCc1ccc(NC(=S)Nc2cccc3cnccc23)cc1	none | PPC1 cytotox inactive
C/C(=N\Nc1cccc2cccnc12)c1ccccn1	TWEAK Fn14 block 70, C8 TRAIL sens 75 | PPC1 cytotox inactive
COc1ccc(C(=O)Sc2nncc3ccccc23)cc1	none | PPC1 cytotox inactive
CC(C)[C@@H](CO)NC(=O)c1ccc2c3n(nc2c1)-c1ccccc1CO3	Platelet DG rel 75, PPC-1+TRAIL kill 71, C8 TRAIL sens 71 (no result: HSP90 refold inh) | PPC1 cytotox 69
O=C(Nc1nonc1NC(=O)C1CCCCC1)C1CCCCC1	none | PPC1 cytotox inactive
c1ccc(-c2noc(-c3ccc4c(c3)OCO4)n2)cc1	none
CCN(CC)C(=O)C1=C(C)NC(=S)NC1c1ccc(C)s1 (stereo not drawn)	none | PPC1 cytotox inactive
O=C(COC(=O)C1CCC1)NCc1ccc(F)cc1	none (no result: PPC-1+TRAIL kill, HSP90 refold inh)
O=C(N/N=C/c1ccccn1)c1cc(-c2ccc(Cl)cc2)nc2ccccc12	none
O=C(O)CC1=C(O)C(=O)N(c2ccccc2)C1c1ccccc1 (stereo not drawn)	none | PPC1 cytotox inactive
COc1ccc(CNC(=O)c2c(C)oc3c2C(=O)c2ccccc2C3=O)cc1	TWEAK Fn14 block 99, PPC-1+TRAIL kill 59, TROY signal inh 56, C8 TRAIL sens 94 | PPC1 cytotox 57
N=c1n(CCN2CCCC2)c2ccccc2n1CC(O)c1ccc(Cl)c(Cl)c1 (stereo not drawn)	none | PPC1 cytotox inactive
Cc1ccc(CNC(=O)C2(C)Oc3ccccc3NC2=O)cc1 (stereo not drawn)	none | PPC1 cytotox inactive
Cc1ccc(NC(=O)Nc2ccc3c(c2)nc(C)n3C)cc1C	none (no result: TWEAK Fn14 block, TROY signal inh, C8 TRAIL sens)
CCN1C(=O)[C@H]2[C@@H](c3ccc(Cl)cc3)N3C(=O)CN(CCOC)C(=O)[C@@]3(Cc3ccccc3)[C@H]2C1=O	none (no result: PPC-1+TRAIL kill)
CCC(=O)Nc1cnc(NC(=O)c2cccc(F)c2)cc1C	none | PPC1 cytotox inactive
O=C(Nc1ccccc1NC(=O)c1ccco1)c1ccco1	none
Nc1c(-c2ccccc2)cnc2cc(-c3ccccc3)nn12	PPC-1+TRAIL kill 53, C8 TRAIL sens 65 | PPC1 cytotox 60
CC(C(=O)Nc1ccc(F)cc1Cl)N1CCN(S(=O)(=O)c2cccs2)CC1 (stereo not drawn)	none (no result: Platelet DG rel, PPC-1+TRAIL kill, HSP90 refold inh)
Cc1cccc(C)c1NC(=O)CN1C(=O)C2CC=CCC2C1=O (stereo not drawn)	none (no result: Platelet DG rel, PPC-1+TRAIL kill, HSP90 refold inh)
COc1ccc(N(C(C)C(=O)NC2CCCCCC2)S(C)(=O)=O)cc1 (stereo not drawn)	none | PPC1 cytotox inactive
Cc1nc2cc(NC(=O)Nc3cccc4ccccc34)ccc2n1C	none | PPC1 cytotox inactive
Cn1nc(-c2ccccn2)nc2c(=O)n(C)c(=O)nc1-2	TWEAK Fn14 block 102, Platelet DG rel 148, HSP90 refold inh 87, TROY signal inh 57, C8 TRAIL sens 96 | PPC1 cytotox inactive
CCOc1ccc(C(=O)N/N=C/c2ccc(SC)cc2)cc1	none
Cc1oc2c(c1C(=O)NCc1cccnc1)C(=O)c1ccccc1C2=O	PPC-1+TRAIL kill 95, HSP90 refold inh 16 (no result: TWEAK Fn14 block, TROY signal inh, C8 TRAIL sens) | PPC1 cytotox 94
COc1ccc(-n2c(C)cc(SC)c(C(C)=O)c2=S)cc1	none | PPC1 cytotox inactive
O=C(NCC1CCCO1)c1ccc2c(c1)C(=O)N(C1CCCCC1)C2=O (stereo not drawn)	none | PPC1 cytotox inactive
COc1cccc(-c2nc(NCC3CCCO3)c3ccccc3n2)c1O (stereo not drawn)	none (no result: PPC-1+TRAIL kill)
CN(C)c1ccc(/C=N/NC(=O)c2ccn(C)n2)cc1	none | PPC1 cytotox inactive
CSc1ncccc1C(=O)Nc1cc(C)ccn1	none (no result: PPC-1+TRAIL kill)
CCC(CC)COC(=O)C1=C(C)NC(=O)NC1c1ccc(OC)cc1 (stereo not drawn)	none (no result: PPC-1+TRAIL kill)
Cc1ccc(OCc2nnc(SCC(=O)NCc3ccccc3)n2C)cc1	none | PPC1 cytotox inactive
CCOc1cc(C(=O)OCC(=O)c2c[nH]c3ccccc23)ccc1OCC(=O)N1CCOCC1	none | PPC1 cytotox inactive
N#C/C(=C\c1ccc(O)c(O)c1)C(=O)N1CCCC1	none
c1ccc(CSCc2cn3ccccc3n2)cc1	none | PPC1 cytotox inactive
CCC(=O)Nc1cc2nn(-c3ccccc3)nc2cc1Cl	TWEAK Fn14 block 52, PPC-1+TRAIL kill 60, C8 TRAIL sens 64 | PPC1 cytotox 60
Cc1ccc2c(c1)S/C(=C\c1cccc[n+]1C)N2CCO	none (no result: PPC-1+TRAIL kill)
Cc1cccc2c(C(=O)O)cc(-c3cccnc3)nc12	none | PPC1 cytotox inactive
Cc1cc(C(=O)N/N=C2\CCCC(=O)C2)c(C)o1	none (no result: Platelet DG rel, PPC-1+TRAIL kill, HSP90 refold inh)
CCc1nc2ccc(C(=O)Nc3ccc(C(N)=O)cc3)cn2c1N(CCC(C)C)CCN(C)C	none (no result: Platelet DG rel, PPC-1+TRAIL kill, HSP90 refold inh)
CC(C)NC(=O)c1ccc2c3n(nc2c1)-c1ccccc1CO3	TWEAK Fn14 block 58, PPC-1+TRAIL kill 90, C8 TRAIL sens 91 (no result: HSP90 refold inh) | PPC1 cytotox 90
CC(C)CO/C(=N/S(=O)(=O)c1ccccc1)c1ccccc1	none | PPC1 cytotox inactive

From PubChem BioAssay
